In PubChem BioAssay (NCI):
The panel holds about 83,000 compounds, 20% with a hit somewhere; the sample as a whole holds those more often.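 Percent growth is the endpoint: 0 to 100 indicates growth inhibition (40 means 60% inhibition), 0 means no net growth, and negative values indicate cell death.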 Values without a mark were called inactive. Activity calls are given as the source filed them. How the source made its calls: active means growth percent below 10; inactive means the rest.

Experiments:
Experiment in all cases: NCI-60 one-dose screen, 48 h (100 = growth as untreated, 0 = no growth, -100 = all killed)
Settings in all cases: 10 µM unless noted
[1] = tested on: DU-145 prostate
[2] = tested on: MALME-3M melanoma
[3] = tested on: MDA-MB-231 breast
[4] = tested on: RXF 393 renal
[5] = tested on: SF-268 CNS
[6] = tested on: SF-295 CNS
[7] = tested on: SF-539 CNS
[8] = tested on: UACC-257 melanoma
[9] = tested on: M14 melanoma
[10] = tested on: HCT-15 colon
[11] = tested on: HT29 colon
[12] = tested on: SNB-75 CNS
[13] = tested on: SNB-19 CNS
[14] = tested on: U251 CNS
[15] = tested on: PC-3 prostate
[16] = tested on: SK-MEL-5 melanoma
[17] = tested on: UACC-62 melanoma
[18] = tested on: LOX IMVI melanoma
[19] = tested on: SK-MEL-28 melanoma

Row | SMILES | growth [1] | growth [2] | growth [3] | growth [4] | growth [5] | growth [6] | growth [7] | growth [8] | growth [9] | growth [10] | growth [11] | growth [12] | growth [13] | growth [14] | growth [15] | growth [16] | growth [17] | growth [18] | growth [19]
1 | Cc1cn(-c2nc3c(c(NCc4ccccc4)n2)COCC3)c2cccc(C(N)=O)c12 | 87.6% [0.5 µM] | 82.9% [0.5 µM] | 58.5% [0.5 µM] | 43.6% [0.5 µM] | 76.9% [0.5 µM] | 36.1% [0.5 µM] | 84.6% [0.5 µM] | 68.1% [0.5 µM] | 55.2% [0.5 µM] | 81.9% [0.5 µM] | 63.4% [0.5 µM] | 107% [0.5 µM] | 97.4% [0.5 µM] | 93.5% [0.5 µM] | 83.8% [0.5 µM] | -20.3% [0.5 µM] (active) | 44.3% [0.5 µM] | 16.3% [0.5 µM] | 96.5% [0.5 µM]
2 | CCOc1cccc(Nc2nc(N)nc3[nH]c4ccc(O)cc4c23)c1 | 49% | 96.9% | 54.8% | 43% | 44.6% | 68.1% | 81.4% | 88.6% | 75.3% | 85.4% | 93.3% | 46.1% | 70.1% | 79.7% | 74.8% | 54.4% | 73.8% | 36.7% | 89.3%
3 | c1coc(CSc2ncnc3nc[nH]c23)c1 | 108% | 125% | 115% | 91.1% | 101% | 142% | 91.6% | 97.3% | 101% | 101% | 110% | 95.1% | 86.2% | 102% | 90.1% | 109% | 98.3% | 89.2% | 108%
4 | O=C(Nc1ccc(Cl)c(Cl)c1)Nc1ccc(Cl)c([N+](=O)[O-])c1 | 18% | -12.3% (active) | -62.6% (active) | -11.8% (active) | 14.1% | -26.6% (active) | 8.74% (active) | -8.5% (active) | 0.455% (active) | 5.16% (active) | 2.02% (active) | 16.2% | 15.1% | 6.28% (active) | -0.546% (active) | -90.2% (active) | 9.51% (active) | -19% (active) | 12.8%
5 | OCc1cnccc1NC12CC3CC(CC(C3)C1)C2 | 104% | 99.4% | 97.6% | 99.9% | 98.3% | 102% | 108% | 90% | 100% | 103% | 88.7% | 105% | 101% | 98.9% | 102% | 98.3% | 104% | 96.7% | 105%
6 | O=C(Cn1c2ccccc2c2ccncc21)N/N=C/c1cc(O)c(O)c(O)c1 | 104% | 112% | 101% | 97.7% | 98.1% | 110% | 93.1% | 98.8% | 110% | 105% | 103% | 115% | 93.9% | 101% | 102% | 101% | 103% | 96.9% | 108%
7 | CC1=C2C(=C[C@@](C)(CO)[C@@H]2OC(=O)N(C)CCN(C)C(=O)OC(C)(C)C)C(=O)[C@](C)(O)C12CC2 | 8.82% (active) | 67.3% | 48% | -57.3% (active) | 4.84% (active) | 5.06% (active) | 57.9% | 100% | 54.8% | 21% | 6.33% (active) | 79.9% | 72.3% | 22.6% | 47.7% | 76.7% | 84.2% | 61.8% | 82.3%
8 | COc1ccc(C(=O)Cn2cnc3c(Nc4cc(C(=O)Nc5ccc(N6CCN(CCO)CC6)cc5)ccc4C)ncnc32)cc1 | 105% | 116% | 110% | 113% | 98.6% | 93.2% | 98.2% | 104% | 95.3% | 102% | 101% | 79.4% | 108% | 105% | 105% | 102% | 104% | 94.2% | 105%
